In PubChem BioAssay (NCI):
The panel holds about 79,000 compounds, 15% with a hit somewhere; the sample as a whole holds those more often. The source made the active and inactive calls. Cut-off read from the data, not from the text of the source: active = growth inhibition above about 70%; inactive = the rest.

Tests used:
[1] = NCI Yeast Anticancer Drug Screen. Data for the rad50 strain (AID 155);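 note: 0% = growth of vehicle-only cultures of the same strain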; conditions: S. cerevisiae rad50 strain growth inhibition; at 50.0 µM; active compounds read high
Procedure, shortened: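 Growth of the mutant yeast was measured after compound exposure and referenced to vehicle-treated cultures.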

[2] = NCI Yeast Anticancer Drug Screen. Data for the mec2-1 strain (AID 157); conditions: S. cerevisiae mec2-1 strain, at 50.0 µM, active compounds read high
Procedure, shortened: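 Cells of the genetically defined mec2-1 yeast strain are incubated with test compound. Inhibition of growth is calculated against vehicle-treated controls.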

[3] = NCI Yeast Anticancer Drug Screen. Data for the sgs1 mgt1 strain (AID 161);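 note: 0% = growth of cultures given vehicle only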; conditions: S. cerevisiae sgs1 mgt1 strain, at 50.0 µM, active compounds read high
Procedure, shortened: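 Genetically altered yeast, compound exposure, growth inhibition relative to vehicle.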

[4] = NCI Yeast Anticancer Drug Screen. Data for the cln2 rad14 strain (AID 165);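 note: 0% = growth equal to vehicle treated cultures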; conditions: S. cerevisiae cln2 rad14 strain, at 50.0 µM, active compounds read high
Procedure, shortened: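 The screen exposed genetically defined yeast (cln2 rad14) to test compounds and scored growth inhibition relative to vehicle-treated controls.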

[5] = NCI Yeast Anticancer Drug Screen. Data for the bub3 strain (AID 167); conditions: S. cerevisiae bub3 mutant strain, at 50.0 µM, active compounds read high
Procedure, shortened: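 Whole-cell yeast assay. The mutant strain was incubated with compounds, and growth inhibition was determined by comparison with vehicle-treated cells.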

[6] = NCI Yeast Anticancer Drug Screen. Data for the mlh1 rad18 strain (AID 175); conditions: S. cerevisiae mlh1 rad18 strain growth inhibition; at 50.0 µM; active compounds read high
Procedure, shortened: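 Compound-treated yeast growth, normalised to vehicle controls. Strain bears defined DNA repair mutations.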

Measured: growth inhibition

CCOC(=O)c1cnc(SCc2ccccc2)[nH]c1=O
inactive: [1] -6.1% | [2] -9.8% | [3] -17.7% | [4] -3.7% | [5] -16.6% | [6] -13.3%

COc1ccc(C(=O)/C=C/c2ccc(OC)c(OC)c2OC)c(O)c1
inactive: [1] 17.6% | [2] 1.4% | [3] -8.55% | [4] -18.5% | [5] 16.6% | [6] 14.7%

CCOC(=O)C(CCC(c1ccc(OC)cc1)c1ccc(OC)cc1)C(=O)OCC
inactive: [1] 29.7% | [2] -8.15% | [3] 10.2% | [4] 2.05% | [5] 27.6% | [6] -18.2%

O=C(O)C(C(=O)O)C1CCCCCC1
inactive: [1] -34.4% | [2] -6.6% | [3] -17.9% | [4] -29.9% | [5] -1.9% | [6] 14.2%

Cc1ccc(S(=O)(=O)N/N=C2/C(=N/NS(=O)(=O)c3ccc(C)cc3)C3CCC2C3)cc1
inactive: [1] 6.7% | [2] 4.85% | [3] -2.75% | [4] -29.2% | [5] -1.7% | [6] -6.45%

O=C1OC(c2ccccc2)=N/C1=C\c1cccc(F)c1
inactive: [1] -18.4% | [2] -18.2% | [3] -23.1% | [4] -6.95% | [5] -16.1% | [6] 6.25%

O=C(NC(=S)Nc1ccc(Cl)cc1C(=O)c1ccccc1)c1ccc(Cl)cc1Cl
active: [4] 74.4%
inactive: [1] -32% | [2] 6.9% | [3] -8.45% | [5] -3.05% | [6] -1.15%

COCCNC1CCC2(SCCS2)c2[nH]c3ccccc3c21 (stereo unspecified)
inactive: [1] -10.3% | [2] -12.8% | [3] 15.1% | [4] -14% | [5] -9% | [6] 40.2%

CCOC(=O)c1c(C)n2c3c(cccc13)CCC2
inactive: [1] 23.4% | [2] 16.9% | [3] 3.05% | [4] 61.6% | [5] 8.6% | [6] 12.8%

CC(C)OC(=O)Oc1ccc(Cl)cc1Cl
inactive: [1] 6.2% | [2] -19.1% | [3] 10.1% | [4] -47.2% | [5] -9.95% | [6] 3.45%

CCOC(=O)/C(OC(C)=O)=C1/C=C(C(=O)c2ccccc2)CCC1
inactive: [1] 7.8% | [2] 25.2% | [3] 11.9% | [4] -4.1% | [5] 27.1% | [6] 7.4%

CC1(C)C(=O)N2c3ccccc3C3(CC(N4C(=O)c5ccccc5C4=O)C(=O)O3)C2N1C(=O)OCc1ccccc1 (stereo unspecified)
inactive: [1] 26.1% | [2] 13.8% | [3] 9.35% | [4] 15.2% | [5] 14.1% | [6] -13.1%

Oc1cc(-n2cccn2)c(O)cc1-n1cccn1
inactive: [1] 23.1% | [2] -4.75% | [3] 15.3% | [4] 5.25% | [5] 12.2% | [6] -39%

O=C1CCC2=C(N1)C(=O)C=CC2=O
inactive: [1] 1.8% | [2] 13.2% | [3] -13.2% | [4] -32% | [5] -8.35% | [6] 10.9%

ClC1=C(Cl)C2(Cl)C3C(c4ccc(I)cc4C4C3C3(Cl)C(Cl)=C(Cl)C4(Cl)C3(Cl)Cl)C1(Cl)C2(Cl)Cl (stereo unspecified)
inactive: [1] 14.6% | [2] 15.4% | [3] 8.8% | [4] 14.1% | [5] 20.6% | [6] 16.9%

O=C(CCc1nnc2s/c(=C\c3ccc(Cl)cc3Cl)c(=O)n12)Nc1cc(Cl)c(Cl)cc1Cl
inactive: [1] -17.6% | [2] 18.2% | [3] -7.4% | [4] 20.6% | [5] 9.05% | [6] 4.35%

O=C1c2ccccc2C(=O)N1/N=C/c1ccc([N+](=O)[O-])cc1
inactive: [1] -4.4% | [2] -17% | [3] -16.3% | [4] -11.5% | [5] -13.9% | [6] -22.5%

CC1(O)c2ccccc2-c2c1n([O-])c1ccccc1[n+]2=O (stereo unspecified)
inactive: [1] 7.9% | [2] -6.2% | [3] 12.2% | [4] -43.9% | [5] -1.8% | [6] 3.9%

O=C(O)c1ccccc1C(NC(=O)N1C(=O)C=CC1=O)NC(=O)N1C(=O)C=CC1=O
inactive: [1] 29.2% | [2] -5.1% | [3] -2.85% | [4] 16.4% | [5] 4.8% | [6] 12.8%

O=[N+]([O-])c1ccc(/C=C/c2csnn2)cc1
inactive: [1] -16.7% | [2] -31.8% | [3] -13.8% | [4] 22% | [5] 2% | [6] -24.6%

CNOCc1ccc(C(=O)NC(C)C)cc1
inactive: [1] 12.2% | [2] 17.6% | [3] 2.8% | [4] -30.9% | [5] 11.7% | [6] 17.5%

CSc1ccc(NC(=O)c2cccc([N+](=O)[O-])c2C(=O)O)cc1
inactive: [1] 5.05% | [2] 8.25% | [3] 13.2% | [4] -6.35% | [5] 15.2% | [6] 1.6%

Cc1ccc(C)c2nc3c(C)ccc(C)c3cc12
inactive: [1] 22.5% | [2] 1.4% | [3] 13% | [4] -25.9% | [5] -0.45% | [6] 14.3%

N#C/C=C/c1cccc(Cl)c1
inactive: [1] 39.1% | [2] 7.9% | [3] 1.9% | [4] 14.3% | [5] 14.3% | [6] 16.9%

CCOc1ccc(/C=C2N=C(/C=C/c3ccccc3)OC\2=O)cc1
inactive: [1] 19% | [2] 14.8% | [3] 19.1% | [4] 16.6% | [5] 3.2% | [6] 3.75%

O=C1CCCC/C1=C\c1ccc([N+](=O)[O-])cc1
inactive: [1] 28.4% | [2] 27.9% | [3] 29.4% | [4] 10.1% | [5] 21.8% | [6] 40.4%

[Cl][Sn]1([Cl])[CH2]CCCCCCCCCC[CH2][Sn]([Cl])([Cl])[CH2]CCCCCCCCCC[CH2]1
inactive: [1] -12.9% | [2] 1.2% | [3] 9.65% | [4] -12.7% | [5] -13.6% | [6] -25.5%

O=C1c2ccccc2C(=O)N1CCOCCOCCOCCN1C(=O)c2ccccc2C1=O
inactive: [1] 9.4% | [2] -5.95% | [3] -0.75% | [4] -12.3% | [5] -2.75% | [6] -36%

c1ccnnc1
inactive: [1] 15.9% | [2] -29% | [3] 4.8% | [4] -10.2% | [5] -0.4% | [6] 4.25%

CC(C)(C)NNC(=O)/C(=C/c1ccc([N+](=O)[O-])cc1)NC(=O)c1ccccc1
inactive: [1] 11.6% | [2] -17.3% | [3] -8.5% | [4] 5.2% | [5] -6.2% | [6] -15.7%

NNC(=O)CC(O)C(=O)NN (stereo unspecified)
inactive: [1] -4.7% | [2] -0.8% | [3] -1.85% | [4] 11.4% | [5] -1.75% | [6] 4.75%

CC(C)CCOC(=O)N(C)c1ccccc1
inactive: [1] 9.3% | [2] 0.2% | [3] 10.3% | [4] -17.9% | [5] -24% | [6] -9.8%

O=C(NCC(CC(NC(=O)c1ccccc1)C(=O)O)NC(=O)c1ccccc1)c1ccccc1 (stereo unspecified)
inactive: [1] -20.5% | [2] -4.85% | [3] -11.4% | [4] 16% | [5] -5.9% | [6] 0.9%

CCCCCCCCCCC1SCC(=O)N1c1nncs1 (stereo unspecified)
inactive: [1] 13.2% | [2] 0.75% | [3] 16.6% | [4] 10.2% | [5] 4.2% | [6] 4.25%

CC(=O)/C(C)=N/Nc1ccccc1
inactive: [1] 7.35% | [2] 8.6% | [3] -2.6% | [4] -11% | [5] -5.7% | [6] 11%

Nc1cccc(CC(=O)c2ccccc2)n1
inactive: [1] -4.3% | [2] -11% | [3] -7.9% | [4] -8.55% | [5] -3.05% | [6] -13.1%

OCCc1cc2ccccc2c2ccccc12
inactive: [1] -3.55% | [2] 6.75% | [3] -4.8% | [4] -11.9% | [5] -15.9% | [6] -12.9%

NCc1ccccc1[N+](=O)[O-]
inactive: [1] 11.4% | [2] 6.2% | [3] 3.5% | [4] -1.6% | [5] 3.5% | [6] 12%

COc1ccc(C(Br)C(Br)C(=O)C(C)(C)C)cc1 (stereo unspecified)
inactive: [1] -2.95% | [2] 8.75% | [3] 6.2% | [4] -21.6% | [5] 31.6% | [6] 30.4%

NC1=Nc2ccccc2Sc2nnc(-c3ccc(Cl)cc3)n21
inactive: [1] 1.75% | [2] -3.25% | [3] -11.8% | [4] -3.3% | [5] -15.2% | [6] 4.6%

COC(=O)CCc1ccc(N)cc1
inactive: [1] 4.85% | [2] -2.95% | [3] 9.5% | [4] -4.3% | [5] -2.1% | [6] 2.9%
